# Compound activity as filed in PubChem.
# USP17 block = inhibitors of human USP17 deubiquitinase | Ubiquitin carboxyl-terminal hydrolase 17-like protein 5 (Homo sapiens), A8MUK1 | purified USP17, Ub-rhodamine cleavage fluorescence, 3 h | inhibition, % at 50 µM | actives 6.5% (n = 47,000)
# USP30 inh = inhibitors of human USP30 deubiquitinase. actives 5.3% (n = 47,000). AID 1645860, 2021. inhibition, % at 25 µM. Ubiquitin carboxyl-terminal hydrolase 30 (Homo sapiens), Q70CQ3. purified USP30, Ub-rhodamine cleavage fluorescence
# Target sequence (Q70CQ3 whole entry, looked up): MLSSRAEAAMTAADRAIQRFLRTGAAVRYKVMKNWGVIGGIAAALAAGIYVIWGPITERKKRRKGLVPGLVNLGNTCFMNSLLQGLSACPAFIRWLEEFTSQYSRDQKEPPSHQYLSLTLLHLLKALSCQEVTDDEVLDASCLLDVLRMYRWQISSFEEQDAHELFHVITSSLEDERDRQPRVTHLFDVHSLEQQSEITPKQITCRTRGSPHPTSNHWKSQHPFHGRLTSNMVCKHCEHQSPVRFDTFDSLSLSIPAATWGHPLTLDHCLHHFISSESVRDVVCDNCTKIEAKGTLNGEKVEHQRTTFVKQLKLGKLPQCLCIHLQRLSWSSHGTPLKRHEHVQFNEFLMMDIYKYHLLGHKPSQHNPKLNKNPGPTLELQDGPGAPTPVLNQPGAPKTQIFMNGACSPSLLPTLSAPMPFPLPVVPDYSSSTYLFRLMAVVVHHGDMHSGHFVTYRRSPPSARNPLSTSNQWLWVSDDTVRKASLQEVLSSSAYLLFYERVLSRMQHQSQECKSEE
# * marks the source's active call; other numbers are inactive results; i = inactive; x = not tested or not shown. Hits are enriched below; roughly 9.6% of the tested compounds scored in any of these assays. Cut-off read from the data, not from the text of the source: active = inhibition above about 30%; inactive = the rest.
SMILES,USP17 block,USP30 inh
CC(Oc1ccc(Cl)cc1)C(=O)OCC(=O)Nc1ccc2[nH]c(=O)[nH]c2c1 (stereo not drawn),23,-17
CNc1nc2c(c(=O)n1Cc1ccccc1)CCN(C(=O)c1cccc(C)c1)C2,-7,-3
O=C(O)c1ccccc1N(Cc1ccccc1)C(=O)COc1ccccc1,9,-56
O=C1C2CN(Cc3ccccc3)CC=C2Nc2nnnn21 (stereo not drawn),0,-1
CC(C)(C)C(=O)Cn1c(=O)n(Cc2ccco2)c(=O)c2ccc(C(=O)NC3CCCC3)cc21,0,12
O=C(Cc1ccccc1)N1CCN(c2nc3ccc(F)cc3s2)CC1,-7,-9
COc1ccc(NC2c3ccccc3C(=O)N2c2ccccn2)cc1 (stereo not drawn),57*,-77
COc1cccc(-c2noc(-c3c(O)c4ccccc4[nH]c3=O)n2)c1,0,25
O=C(Nc1ccc(CN2CCOCC2)cc1)c1cccc(Br)c1,-4,5
COc1ccc(-c2nnc(NC(=O)Cc3ccc(F)cc3)o2)c(OC)c1,6,8
Cc1ccc(NC(=O)N2CCC(c3nc(C(=O)N4CCCC4)c(C)o3)CC2)cc1,4,33*
NC(=O)C1(N2CCCCC2)CCN(CC(=O)Nc2cc(Cl)ccc2Cl)CC1,12,30*
CC(=O)c1ccc(NC(=O)CN(CC(=O)Nc2ccc(C(C)=O)cc2)S(=O)(=O)c2ccc(C)cc2C)cc1,32*,-39
O=C(NCc1ccccn1)C1CCN(c2cc(N3CCCCC3)ncn2)CC1,-27,-18
Cc1ccccc1NC(=O)C1CCCN(S(=O)(=O)Cc2ccccc2)C1 (stereo not drawn),32*,23
COc1cccc(CN2CCC3(CC2)OCCc2cnc(C)nc23)c1,13,6
Cc1[nH]n2c(=O)c(Cl)c(-c3ccccc3)nc2c1-c1ccccc1,5,11
CC(NC(=O)[C@H](NC(=O)C1CCN(C(=O)[C@H](N)Cc2ccccc2)CC1)C(C)C)c1ccccc1 (stereo partly drawn),1,31*
Cc1ccc(C(=O)NCCc2nnc3ccc(SCc4c(F)cccc4Cl)nn23)cc1,6,30*
O=C(CCCCCn1c(=O)c2sccc2n(CC(=O)c2ccc(F)cc2)c1=O)NCc1ccccc1Cl,19,39*
Cc1cccc(C(=O)NC(NC(=O)c2cccc(C)c2)c2ccccc2F)c1,x,43*
O=C1NC(Cc2c[nH]c3ccccc23)C(=O)NC1Cc1c[nH]c2ccccc12 (stereo not drawn),2,5
Nc1cc(-c2cncnc2C2CCN(C(=O)c3ccccc3)C2)ccn1 (stereo not drawn),-13,-18
COc1cc2c(=O)n(CCC(=O)NC3CCCC3)c(=O)n(CC(=O)Nc3ccc(C)c(F)c3)c2cc1OC,-4,34*
Cc1ccc(S(=O)(=O)Nc2cccc(Cl)c2)cc1NC(=O)CCC(=O)c1ccc(Cl)cc1,0,18
SMILES,USP17 block,USP30 inh
Clc1cccc(-n2cc(-c3noc(-c4ccncc4)n3)nn2)c1,-32,-9
c1ccc(N2CCCC(c3nccnc3-c3ncc[nH]3)C2)nc1 (stereo not drawn),-15,7
Cc1cc2c(ncn2C)c(NS(=O)(=O)c2ccc(C(C)(C)C)cc2)c1C,-11,-2
COC(=O)c1ccc(NC(=O)CCc2nnc3ccc(N4CCOCC4)nn23)cc1,31*,30
COc1ccc(CNc2ccc(-c3ccccc3)nn2)cc1,37*,18
Cc1ccccc1C(=O)N1CCC2(CC1)COCCN(Cc1cccnc1)C2,-5,8
Cc1ccc(C)c(NC(=O)c2c(C)sc3c(=O)n(C(C)C)cnc23)c1,44*,45*
Cn1ccnc1CN1CCC2(CC1)CN(Cc1ccccc1)C(=O)CO2,-11,-2
COc1ccc(N(CCC(=O)Nc2ccc(C)cc2)S(=O)(=O)c2cccc(Cl)c2)cc1,-1,-2
COc1cccc(S(=O)(=O)N2CCc3nc4ccccc4n3CC2)c1,14,0
CC(=O)Nc1ccc(OCC(=O)N2CCN(c3ccc(F)cc3)CC2)nc1,0,-6
Cc1cc2c3c([nH]c2cc1S(=O)(=O)N1CCC(C)CC1)CCCC3=O,-25,-46
CC1CN(C(=O)c2cccc(Cl)c2)Cc2ccccc2N1C (stereo not drawn),6,0
CCCCNC(=O)CCCn1c(=O)c2ccccc2n(CC(=O)NCCC2=CCCCC2)c1=O,24,14
Cc1c(C(=O)O)oc2c1/C(=N\O)CCC2,-14,-3
O=C(Cn1c(=O)n(Cc2ccc(C(=O)NC3CCCC3)cc2)c(=O)c2ccccc21)c1ccc(Cl)c(Cl)c1,19,12
Cc1cc2nc(N(C)C3CCCCC3)c3ccccc3n2n1,-63,-11
O=C(NCCN1CCNCC1)c1nc(CS(=O)(=O)c2ccccc2)no1,-9,-18
O=C(Nc1cccc(-c2nc3ccccc3[nH]2)c1)c1cc2ccccc2oc1=O,60*,37*
CC1(C)Cc2c(c(N3CCOCC3)nc3sc4c(SCC(N)=O)ncnc4c23)CO1,2,10
Cc1ccc(C(=O)NC(C)(C)c2nc3c(c(C(N)=O)n2)OCO3)s1,0,-9
COc1cccc(NC(=O)C2CC(=O)Nc3nc(SCc4ccccc4)nn32)c1 (stereo not drawn),5,21
NS(=O)(=O)c1cccc(NC(=O)/C=C/c2cn(-c3ccccc3)nc2-c2cccc([N+](=O)[O-])c2)c1,4,34*
COc1cccc(CC2(Cc3cccc(OC)c3)C(=O)N(Cc3ccccn3)C(=O)c3ccccc32)c1,21,36*
O=C(c1cn(-c2cccc(F)c2)nn1)N1CCc2ccccc2C1,55*,11
SMILES,USP17 block,USP30 inh
Cc1ccc(-c2ccc(C#N)c(SCc3ccccc3)n2)cc1,-1,14
COc1ccccc1CN1C(=O)c2ccccc2CC1(C)C(=O)NC1CCC(C)CC1 (stereo not drawn),x,-4
COc1cccc(CN2C(=O)CSc3ccc(S(=O)(=O)N4CCOCC4)cc32)c1,-4,-16
CC(C)Cc1nc2sc3c(SCC(=O)NC4(c5ccccc5)CCCC4)ncnc3c2c2c1CCC2,42*,26
c1ccc(CSc2ncnc3c2nnn3Cc2ccccc2)cc1,9,17
CC[C@H](C)[C@H](NC(=O)[C@H]([C@@H](C)CC)N(C)C(C)=O)C(=O)N[C@H](C(=O)N[C@@H](CC(C)C)C(=O)C1(C)CO1)[C@@H](C)O (stereo partly drawn),43*,22
CCn1nccc1C(=O)Nc1cc(-c2cc3ccccc3n2CC)[nH]n1,-152,i
COc1ccc(/C=C/C(=O)Nc2ccc3nc(N4CCN(c5ncccn5)CC4)cc(C)c3c2)cc1,43*,-11
CCn1nnc2c(NCc3ccc(OC)cc3)ncnc21,5,16
C[C@@H]1/C=C/CC/C=C/C(=O)[C@H](C)[C@@H]2CC[C@@H](C)[C@@](O)(O2)C(=O)C(=O)N2CCCC[C@H]2C(=O)O[C@H]([C@H](C)C[C@@H]2CC[C@@H](O)[C@H](O)C2)CC1,82*,93*
O=C(CSc1nnc(CNC(=O)c2cccs2)o1)c1ccccc1,-2,16
COc1ccc(NC(=O)c2[nH]nc3c2COc2ccccc2-3)c(OC)c1,77*,10
O=C(NCc1noc(C2CCCCC2)n1)c1cccc(F)c1,3,11
Cc1noc(-c2cc(=O)n(CC(=O)NCc3ccccc3Cl)c3ccccc23)n1,-3,-18
